These results are taken from PubChem BioAssay AID1117319 (Southern Research Institute, 2015).

The term inhibition denotes the change of the read-out against control, counted positive when it falls.

Values joined by “and” are separate entries in the source; they are usually repeats but may differ in a detail not shown here. Equal values may be shown once. In all, about 260,000 compounds went through this assay and about 1,500 (0.58%) were called active. Not shown: some 5% with an inconclusive outcome. These entries were drawn from the full list. Measured potencies and affinities stand elsewhere. Values without a mark were called inactive.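 How the source made its calls: active means inhibition above a set limit at one or more doses, reproduced on every date tested; inconclusive means results disagree between test dates, or hit never tested in dose response; inactive means the rest.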

The target of the experiment is Virion infectivity factor (Human immunodeficiency virus type 1 group M subtype B (isolate BH10)) + Virion infectivity factor (Human immunodeficiency virus type 1 group M subtype B (isolate BRU/LAI)) + Virion infectivity factor (Human immunodeficiency virus type 1 group M subtype B (isolate PCV12)) + Virion infectivity factor (Human immunodeficiency virus type 1 group M subtype B (isolate HXB2)) + DNA dC->dU-editing enzyme APOBEC-3G (Homo sapiens) (UniProt P69720+P69721+P69722+P69723+Q9HC16). Kind of experiment: HIV-1 Vif–A3G interaction blockers – biochemical, TR-FRET, GST-Vif 1-94, biotin-A3G peptide, dose response retest, primary screen (AID 1117319).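 Further: Vif residues 1-94 fused to GST binding biotinylated APOBEC3G peptide 110-148; 0% = full assay without inhibitor and 100% = GST in place of GST-Vif.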 Conditions: TR-FRET GST-Vif / biotin-A3G peptide binding; stronger effect = higher value.
As to `CCOC(=O)N1CCN(C(=O)COc2ccc(S(=O)(=O)NC(C)C)cc2)CC1`, the inhibition is -4.61%.
Turning to `CCCNS(=O)(=O)c1ccc(OCC(=O)N2CCC(C(=O)OCC)CC2)cc1`, the inhibition was -4.14%.
As for `O=C(Nc1ccc2c(c1)OCCO2)c1ccc(Cl)cc1`, the figure is -3.98%; as for `CC(=O)c1cc2c(cc1NC(=O)c1cccc(S(=O)(=O)N3CCN(C)CC3)c1)OCO2`, -12.7%.
For `C/C(=N\NC(=O)c1ccc(=O)[nH]n1)c1cccnc1`, the inhibition was 3.66%.
As for `COc1ccc(-c2csc(COC(=O)C(C)(C)C)n2)cc1`, the figure is -3.51%.
As for `CC(C)(C)C(=O)OCc1nc(-c2ccc(Cl)cc2)cs1`, the figure is -5.87%; as for `N#C/C(=C\c1ccc(-c2cccc([N+](=O)[O-])c2)o1)C(=O)Nc1nc(-c2cccs2)cs1`, 3.46%.
For the compound `Cc1cccc(NC(=O)CN(C)S(=O)(=O)c2cccc3cccnc23)c1`, the inhibition is 2.4%.
The same measure for `Cc1cc(C#N)c(C)c(SCc2[nH]nc3c2C(c2ccccc2)C(C#N)=C(N)O3)n1` (stereo unspecified): 7.14%; for `COC(=O)c1ccccc1NC(=O)CN1CCC(C)CC1`: 26.5%.
The same measure for `Cc1c(NC2=C(Cl)C(=O)N(c3ccccc3)C2=O)c(=O)n(-c2ccccc2)n1C`: 6.24%; for `COCCN(C(=O)COC(=O)CSc1cc(C)ccc1C)c1c(N)n(Cc2ccccc2)c(=O)[nH]c1=O`: -5.52%; for `CC(=O)Nc1ccc2c(c1)OCCO2`: -3.04%.
The same measure for `CC(=O)Nc1ccc2c(c1)OCCOCCOc1cc(NC(C)=O)ccc1OCCOCCOCCO2`: 30.1%; for `COc1ccc(-n2cccc2/C=C/[N+](=O)[O-])cc1`: 20.8%.
As for `O=C(O)c1cccc(-n2cccc2C=C2C(=O)c3ccccc3C2=O)c1`, the inhibition is 29.9%.
In the case of `CC(C)[C@H](NC(=O)OCc1ccccc1)C(=O)OCC(=O)N1CCN(c2ccc(F)cc2)CC1`, the inhibition was -1.08%.
`CCNc1nc(ON=C(C)C)nc(N(C)C)n1`: the inhibition was -7.57%.
As for `CCC(C)NC(=O)c1ccc(CSCc2ccccc2Cl)o1` (stereo unspecified), the figure is 2.45%.
The same measure for `COc1ccc(OC)c(Nc2nc(-c3sc(N)nc3C)cs2)c1`: 7.55%; for `COc1ccc(OC)c(Nc2nc(-c3cccs3)cs2)c1`: 3.68%; for `Cc1ccc(C2/C(=C(\O)c3ccc4c(c3)OCCO4)C(=O)C(=O)N2CC2CCCO2)cc1` (stereo unspecified): -0.97%.
As for `COc1ccc(/C(C)=N/NC(=O)CNC(=O)c2cccnc2)c(OC)c1`, the figure is 3.46%; as for `COc1ccc(OC)c(NC(=O)NC2CCCCCCC2)c1`, -6.56%; as for `COc1ccccc1C(=O)N1CCCC(c2nc(-c3cc(OC)c(OC)c(OC)c3)no2)C1` (stereo unspecified), -8.18%.
For the compound `CC1=C(C(=O)Nc2ccccc2C)C(c2ccc(C)o2)n2c(s/c(=C/c3ccccc3)c2=O)=N1` (stereo unspecified), the inhibition was 29.2%.
Turning to `CCOC(=O)C1=C(c2ccccc2)N=c2s/c(=C\c3cccc(O)c3)c(=O)n2C1c1cccs1` (stereo unspecified), the inhibition is -2.23% and -5.42%.
The same measure for `CCOC(=O)C1=C(C)N=c2s/c(=C/c3ccccc3)c(=O)n2C1c1ccc(OC)c(OC)c1` (stereo unspecified): 1.78%; for `COc1ccc(C2C(C(C)=O)=C(C)N=c3s/c(=C\c4ccco4)c(=O)n32)c(OC)c1` (stereo unspecified): 31.2%.
Regarding `CCOC(=O)C1=C(c2ccccc2)N=c2s/c(=C\c3ccc(O)cc3)c(=O)n2C1c1cccs1` (stereo unspecified), the inhibition is -10.4%.
On to `CC1=C(C(=O)Nc2ccccc2)C(c2ccc(C)o2)n2c(s/c(=C/c3ccccc3)c2=O)=N1` (stereo unspecified), for which the inhibition is 12.7%.
The same measure for `COc1cccc(CNC(=O)CSCc2cnn(-c3ccccc3)c2-n2cccc2)c1`: 2.53% and 7.19%; for `CC(=O)c1cnc2n(c1=O)CCS2`: -2.48%; for `COc1ccc(C(CC(=O)c2ccc(C)cc2)C(C#N)C#N)cc1OC` (stereo unspecified): -6.99%.
As to `O=C(O)CCCNC(=O)OCc1ccccc1`, the inhibition is -2.72%.
Consider `CC1CCN(S(=O)(=O)c2ccc(S(=O)(=O)NCC3COCCO3)cc2)CC1` (stereo unspecified), for which the inhibition was 8.23%.
The same measure for `CCNS(=O)(=O)c1ccc(CCC(=O)O)cc1`: -1.11%.
On to `CCN(CC)S(=O)(=O)c1ccc(N2CC(C(=O)NCCC3=CCCCC3)CC2=O)cc1` (stereo unspecified), for which the inhibition is -3.38%.
The same measure for `Cc1ccc(S(=O)(=O)N2CCN(Cc3ccccn3)CC2)cc1`: 0.21%; for `CC(=O)Nc1ccc(S(=O)(=O)N2CCN(c3ccccn3)CC2)cc1`: 25%; for `O=C(O)/C(=C\c1cn(-c2ccccc2)nc1-c1cccnc1)NC(=O)c1ccccc1`: -1.44%.
As to `Cc1cccc(OCc2n[nH]c(=S)n2-c2ccccc2)c1`, the inhibition is 1.89%.
As to `Cc1ccc(OCc2n[nH]c(=S)n2-c2ccccc2)cc1C`, the inhibition is -3.72%.
For the compound `O=C(CN1CCN(C(=O)c2ccccc2)CC1)Nc1cc(S(=O)(=O)N2CCCC2)ccc1Cl`, the inhibition is -24.1%.
On to `COC(=O)C1=C(C)NC(C)=C(C(=O)OC)C1C(=O)OCc1nc2cc(C(=O)OC)ccc2c(=O)[nH]1`, for which the inhibition is -5.82%.
The same measure for `Cc1ccc(-c2nc(N)n(S(=O)(=O)c3ccc(C)cc3)n2)cc1`: 0.67%; for `CC(C)C1Nc2ccc(S(N)(=O)=O)cc2C2C=CCC21` (stereo unspecified): 30.5%.
Take `O=C(C1CC=CCC1)N1CCN(S(=O)(=O)c2ccc(F)cc2)CC1` (stereo unspecified): the inhibition is -4.47%.
On to `CC(OC(=O)c1n[nH]c2ccccc12)C(=O)NC1CCCCC1C` (stereo unspecified), for which the inhibition is 1.37%.
The same measure for `CCOC(=O)N1CCN(c2ccc(Cl)cc2)CC1`: -2.77%.
In the case of `CCOC(=O)N1CCN(c2ccc([N+](=O)[O-])cc2)CC1`, the inhibition was 0.75%.
For the compound `CCc1ccccc1NC(=S)N(CCCN(C)C)Cc1cc2cc3c(cc2[nH]c1=O)OCO3`, the inhibition is -0.74%.
The same measure for `Clc1ccc(Oc2nc(N3CCOCC3)nc(N3CCOCC3)n2)c(C2CCCCC2)c1`: -3.78%; for `O=C(NC1CC1)c1ccc2c(c1)C1C3CCC(C3)C1C(c1ccccc1)N2` (stereo unspecified): 3.47%.
Regarding `CCN(C(=O)c1ccc(Cl)c([N+](=O)[O-])c1)c1ccccc1`, the inhibition is 3.48%.
The same measure for `O=C(O)c1cccc2c1-c1c(cccc1[N+](=O)[O-])C2`: -2.94%.
The same measure for `O=C(O)C1CCC(NSc2ccccc2[N+](=O)[O-])CC1` (stereo unspecified): -7.35%; for `CCN(CC(=O)Nc1ccc(NC(C)=O)cc1)C(=O)c1ccc(N2CCC(C)CC2)c([N+](=O)[O-])c1`: 3.59%; for `O=C(O)c1ccc(N2C(=O)CSC2c2cccc([N+](=O)[O-])c2)cc1` (stereo unspecified): -1.67%.
As to `CC(C)Cc1cc(C(=O)Nc2cc(C(F)(F)F)ccc2Cl)no1`, the inhibition is 14.1%.
As to `C=Cc1ccc(CSc2cc(C)nc3nc(C)nn23)cc1`, the inhibition was -4.49%.
As for `Cc1ccc(CNc2ccc3c(c2)ncn3C(C)C)cc1`, the figure is 15.2%.
The same measure for `CC(C)(C)c1ccc(C(=O)C2CCCN(C(=O)CN3CCCC3=O)C2)cc1` (stereo unspecified): -3.41%; for `Cc1ccc(NC(=O)CCCN2C(=O)C(c3ccccc3)Oc3cccnc32)c(C)c1` (stereo unspecified): -3%; for `COc1ccc(C(=O)N/C(=C\c2ccco2)C(=O)OCc2ccco2)cc1`: 19.9%.
Consider `CCCCOc1ccc(C(=O)N/C(=C\c2ccc(OC)cc2)C(=O)OCc2ccco2)cc1`, for which the inhibition is -1.87%.
As for `COc1ccc2c(c1)NC(C)(C)C=C2C`, the figure is 32.2%.
The same measure for `COc1cc(NC(C)CCCNC(C)C)c2ncccc2c1OC` (stereo unspecified): 3.4%.
As for `COc1cc(NCCCCCCCN)c2ncccc2c1`, the figure is 3.69%; as for `COC(=O)c1cc(NC(=O)COC(=O)CCc2c[nH]c3ccccc23)cc(C(=O)OC)c1`, 2.64%.
Turning to `O=C1N=C(N2CCOCC2)S/C1=C/c1ccc(-c2ccccc2Cl)o1`, the inhibition was 7.88%.
As for `CC(=O)N1CC(=O)N(Cc2ccccc2)/C(=C/c2ccccc2)C1=O`, the figure is 7.17%.
With `O=C1CC(/C=C/c2ccccc2)=Nc2ccccc2N1`, the inhibition is 4.19%.
As to `O=C1CC(/C=C/c2ccncc2)=Nc2ccccc2N1`, the inhibition was 3.89%.
For `CC1=C([N+](=O)[O-])C(c2ccc(Cl)cc2)NC(=O)N1C` (stereo unspecified), the inhibition is 6.98%.
The same measure for `FC(F)(F)c1ccc(N2CCN(Cc3ccc4c(c3)OCO4)CC2)nc1`: -10.1%.
With `CCOC(=O)C1=C(N)OC2=C(C(=O)CC(C)(C)C2)C1c1ccoc1` (stereo unspecified), the inhibition is -2.95%.
For the compound `CC(C)NC(=O)COc1ccc(Cl)cc1Cl`, the inhibition is -3.29%.
The same measure for `C/C(=C\C(=O)c1ccc(Br)cc1)Nc1cccc(Cl)c1`: -2.57%; for `Cc1ccc(C(=O)/C=C/Nc2cccc(O)c2)cc1`: 1.59%.
The same measure for `O=C(Cc1ccccc1)NNC1CC(=O)N(c2ccc(Cl)cc2)C1=O` (stereo unspecified): 8.41%.
For `Cc1ccnc(SCc2cc(=O)c(OC(=O)c3ccccc3)co2)n1`, the inhibition was 6.36%.
On to `CCN(CC)c1ccc(NC(=O)Nc2ccccc2)cc1`, for which the inhibition was 5.11%.
For `CCN(CC)c1ccc(C(=S)NCc2ccccc2)cc1`, the inhibition is 7.25%.
`COc1ccccc1NC(=O)C(C)N1C(=O)C2CCCCC2C1=O` (stereo unspecified): the inhibition was 9.66%.
The same measure for `COc1ccc(CCNC(=S)Nc2cc(C)ccc2C)cc1`: 2.7%; for `Cn1cccc1/C=C1\SC(=Nc2ccc(O)cc2)NC1=O`: -0.29%.
Regarding `COc1ccc(N=C2NC(=O)/C(=C/C=C/c3ccccc3)S2)cc1`, the inhibition is -3.43%.
As for `COC(=O)/C=C1\SC(=Nc2ccc(OC)cc2)NC1=O`, the figure is -0.91%; as for `O=C1NC(=Nc2ccc3ccccc3c2)S/C1=C/c1ccco1`, -0.8%.
